PLK1 PBD inh – blocks phosphopeptide binding to human PLK1 polo-box domain. AID 720504. P53350. Potency, µM, for inactives: max response, negative = inhibition, actives largely listed as inhibitors. actives 2.8% (n = 360,000). Plk1 PBD binding of FITC phosphopeptide, fluorescence polarization; note: potency is the fitted concentration of half-maximal effect; series mostly up to about 57 µM; % is set by controls: 0 for no effect and ±100 for the full control effect; nearly all actives have a fitted effect of over 65% in size
KCNH2 3.1 block – blocks the human KCNH2 3.1 channel isoform. U2OS KCNH2 3.1, thallium flux FluxOr; stronger effect = lower value. activity change, % (tested at about 1.8 µM). actives 0.95% (n = 340,000);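 active = maximum activity change below -70%; inconclusive = maximum activity change from -70% to -50%; inactive = maximum activity change above -50%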;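 note: thallium influx rate constant from kinetic fluorescence after stimulation buffer; % is set by controls: 0 for no effect and ±100 for the full control effect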
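U2OS cells transduced with KCNH2 3.1 mutant virus (1.77 x 10^8 /mL, 4 h), plated overnight at 37 C, loaded 45 min with FluxOr dye plus Red40 quencher. Thallium flux rate constant from kinetic reads after stimulation buffer, normalised to controls.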
VDR inh – vitamin D3 receptor (human) inhibition | P11473 | VDR-SRC2-3 peptide fluorescence polarization, 2 h | Potency, µM, for inactives: max response, negative = inhibition, most hits filed as inhibitors | actives 0.93% (n = 400,000) | AID 504847; note: potency is the fitted concentration of half-maximal effect; % is set by controls: 0 for no effect and ±100 for the full control effect
Target sequence (P11473 whole entry, looked up): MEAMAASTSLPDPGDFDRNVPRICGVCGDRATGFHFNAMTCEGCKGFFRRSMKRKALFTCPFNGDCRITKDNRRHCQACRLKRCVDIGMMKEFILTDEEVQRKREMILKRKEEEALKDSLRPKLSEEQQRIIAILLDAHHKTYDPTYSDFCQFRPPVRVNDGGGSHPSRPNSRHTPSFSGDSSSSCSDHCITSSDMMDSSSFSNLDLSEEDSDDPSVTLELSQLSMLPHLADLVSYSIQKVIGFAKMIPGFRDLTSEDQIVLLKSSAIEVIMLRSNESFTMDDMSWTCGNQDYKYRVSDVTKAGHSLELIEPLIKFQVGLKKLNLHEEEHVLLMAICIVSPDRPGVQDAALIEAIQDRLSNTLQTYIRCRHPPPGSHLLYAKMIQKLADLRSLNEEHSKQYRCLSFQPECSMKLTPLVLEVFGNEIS
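Two reagent solutions held at 4 deg C in the dark were dispensed, compounds pinned at 23 nl, and the mixture incubated 2 h at room temperature. Read-out: fluorescence polarization of VDR–SRC2-3 peptide binding.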
MBNL1-CUG inh – inhibitors of human MBNL1 binding to CUG repeat RNA; TR-FRET MBNL1-His/biotin-(CUG)12 binding, 665/545 ratio; Potency, µM (doses to about 57.5 µM), without a hit: at the highest dose activity change, negative = inhibition, most hits filed as inhibitors; actives 0.036% (n = 280,000); active = well fitted inhibition curve with a large enough effect in the signal ratio, with a control signal flat, not every such curve was filed as active; inconclusive = small, poorly fitted or top-dose-only effect, or effect the other way, or a change in a side signal; inactive = no such curve, though single readings can be large or run the other way; the % refers to the signal ratio; note: potency is the fitted concentration of half-maximal effect; % is set by controls: 0 for no effect and ±100 for the full control effect
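MBNL1-His + Biotin-(CUG)12, cpd titration 92 nM–58 uM; Tb anti-His Ab 0.055 ng/ul, SA-XL665 5 nM (final); 60 min RT; ratiometric 665/545 nm, Ex 340 nm; normalized to buffer and full-complex controls.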
KCNH2 WT inh – blocks the wildtype human KCNH2 potassium channel; actives 0.37% (n = 340,000); activity change, % at 1.84 µM; U2OS, BacMam KCNH2, thallium flux FluxOr; stronger effect = lower value;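 active = maximum activity change below -70%; inconclusive = maximum activity change between -70% and -50%; inactive = maximum activity change above -50%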; note: % is set by controls: 0 for no effect and ±100 for the full control effect
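U2OS cells transduced with wild-type KCNH2 virus are loaded with FluxOr dye for 45 min, and thallium flux is measured in kinetic reads before and after stimulation buffer. Rate constants are normalized to DMSO controls.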
CBFb RUNX1 block – CBF-beta/RUNX1 interaction disruption | Q01196+Q13951 | AlphaScreen CBFb-His/RUNX1-biotin binding, biochemical | Potency, µM (doses to about 59.8 µM), without a hit: at the highest dose activity, negative = inhibition, usual class: inhibitors | 230,000 tested, under 10 active | AID 1477; note: % of control where 0% means no effect
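Bead-based AlphaScreen assay; binding partners His-tagged CBF-beta and biotinylated RUNX1 at 30 nM each. Compound exposure 15 min after a 20-min protein preincubation; bead step 90 min; all steps at room temperature.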
The depositor's hits bear a star; ? = inconclusive; / = no result given; ! = not confirmed by another sample. This is a sample that favours compounds with a hit; in the whole collection about 3.8% have one here. Unless noted, calls come from the whole dose curve; as a rule, active = well fitted curve in the direction sought with a large enough effect; inconclusive = small, poorly fitted or top-dose-only effect, or another doubt; inactive = no such curve, though single readings can be large; an effect the other way counts as inactive or inconclusive.

SMILES | PLK1 PBD inh | KCNH2 3.1 block | VDR inh | MBNL1-CUG inh | KCNH2 WT inh | CBFb RUNX1 block
CCOc1ccc(NC(=O)CC2C(=O)N(c3cccc(C)c3)C(=O)N2Cc2cccs2)cc1 (centres undefined) | / | / | 27% | / | / | /
CC(C)CCNC(=O)c1ccc(Cn2c(SCC(=O)NC(C)C)nc3ccccc3c2=O)cc1 | / | / | 13% | / | / | /
CN(c1ncnc2c1c(-c1ccccc1)cn2-c1cccc(Cl)c1)C1CCCCC1 | / | / | 13% | / | / | /
CCn1ncc(C(=O)Nc2ccccc2C)c1C | 9% | -95* | -10% | -17% | 19 | 7%
COc1ccccc1NC(=O)c1c(NCc2sccc2C)sc2c1CCCCC2 | / | / | -15% | / | / | /
O=C(CN1C(=O)/C(=C2/SC(=S)N(CCS(=O)(=O)O)C2=O)c2ccccc21)Nc1cccc(C(F)(F)F)c1 | 11µM* | 8 | ? | / | -3 | /
Cc1cc2c(s1)c1cnn(CC(=O)N3CCOCC3)c(=O)c1n2C | / | / | -18% | / | / | /
CCCCCCCCNCCS(=O)(=O)NN1CCOCC1 | 7.5µM* | -3 | -17% | / | 9 | /
CC(C)(C)S(=O)(=O)/C(C#N)=N/Nc1ccc(S(N)(=O)=O)cc1 | 0% | / | -22% | / | 7 | 3%
CCOc1cc(Br)cc(C(c2c(C(=O)O)[nH]c3ccccc23)c2c(C(=O)O)[nH]c3ccccc23)c1O | 15µM* | -12 | ? | 5% | -3 | /
CC(C)CCNC(=O)C(=O)Nc1c2c(nn1-c1ccc(Cl)cc1)CSC2 | / | / | 7% | / | / | /
CCNC(=S)N(Cc1ccco1)Cc1cc2cc3c(cc2[nH]c1=O)OCCO3 | -8% | 12 | -2% | / | -16 | -5%
Cc1ccc(-c2nc3ncccc3o2)cc1NC(=O)c1cccc(OCC(C)C)c1 | / | / | 4% | / | / | /
CC1=NN(c2ccccc2)C(=O)/C1=C/c1c(O)n(-c2ccc(F)c(Cl)c2)[nH]c1=O | 27µM* | 10 | -19% | / | -11 | -25%
CCOC(=O)c1ccc(NC(=O)c2ccccc2[N+](=O)[O-])cc1 | 30µM* | -4 | ? | / | -1 | -7%
COc1cc(C(=S)N2CCCC2)cc(OC)c1OS(=O)(=O)c1ccc(NC(C)=O)cc1 | 12µM* | -5 | ? | -21% | -5 | -14%
O=C(NN1CCOCC1)c1cn(-c2ccccc2)nc1-c1cccs1 | 24µM* | 2 | -19% | -2% | -16 | -2%
CCOC(=O)c1cc(CC)sc1NC(=O)C1CC1 | -5% | 0 | 16% | -6% | 18 | 3%
Cc1cc(OCC(=O)Nc2ccc(C(=O)OC3CCCCC3)cc2)cc(C)c1Cl | / | / | 1% | / | / | /
COc1ccc(N2CCN(C(=O)c3ccc(N(C)S(=O)(=O)c4ccc(OC)cc4)cc3)CC2)cc1 | 13µM* | -2 | 89µM* | -24% | 11 | -29%
O=C(Nc1cccc(NC(=O)c2cccnc2)c1)c1cccnc1 | 0% | -6 | 5% | 7% | 2 | -2%
CCOc1ccc(S(=O)(=O)Nc2cccc(OC)c2)c2cccnc12 | / | / | -8% | / | / | /
CC(=O)NC(CC(=O)OCC(=O)c1c(N)n(C)c(=O)n(C)c1=O)c1ccccc1 (centres undefined) | 24µM* | 10 | ? | -2% | 2 | -13%
C=CCn1c(NC(=O)c2ccccc2Cl)c(C#N)c2nc3ccccc3nc21 | -29% | 2 | 35µM* | ? | 0 | 21%
N#Cc1ccc(CS(=O)(=O)c2nc3ccccc3s2)cc1 | / | / | ? | / | / | 11%
COCc1cc(C)nc2sc(C(=O)Nc3cc(C)ccc3F)c(N)c12 | / | / | -4% | / | / | /
COc1ccc(C(C)=O)cc1CC(=O)N(Cc1ccccc1)c1ccccc1 | 30µM* | -21 | -18% | 3% | -16 | /
COc1cc(/C=C2\CCC/C(=C\c3ccc(O)c(OC)c3)C2=O)ccc1O | -10% | 4 | 25µM*! | 3% | -3 | /
COC(=O)c1c(NC(C)=O)sc(C(=O)Nc2ccccc2F)c1C | 24µM* | -8 | -12% | 84% | -7 | -1%

Bioassay records as filed in PubChem BioAssay.
